We go through 7 compounds from PubChem BioAssay (Tox21).

Experiment [1] is described as follows: Nuclear factor erythroid 2-related factor 2/antioxidant responsive element (Nrf2/ARE) small molecule agonists: qHTS cell viability counter screen in human keratinocytes (AID 1919968; active = well fitted curve in the direction sought with a large enough effect in the repeat runs; an effect the other way counts as inactive or inconclusive; note: nearly all actives have a fitted effect of over 55% in size). In short, it runs like this:
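CellTiter-Fluor fluorescence, read 1 h after reagent, gave viability in the same wells as the ARE-luciferase assay. KeratinoSens cells (1,500/well) had 23 h compound exposure at 37 C/5% CO2 following 5 h plating.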
Background: In qHTS, concentration-response curves come from the screen itself.

The nature of experiment [2]: Nuclear factor erythroid 2-related factor 2/antioxidant responsive element (Nrf2/ARE) small molecule agonists: luciferase reporter gene qHTS assay in human keratinocytes (AID 1919969). Note: nearly all actives have a fitted effect of over 35% in size. Background: Reporter assays use an easily measured gene product as a stand-in for the process of interest.
Experiment [3] concerns the target Gonadotropin-releasing hormone receptor (Homo sapiens) (UniProt P30968). As to the kind of experiment: Human gonadotropin-releasing hormone receptor (GnRHR) small molecule agonists, calcium flux assay in GnRHR-HEK293 cells (AID 1920063). Note: nearly all actives have a fitted effect of over 35% in size. In short, it runs like this:
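Agonist mode: compounds at 15 concentrations, in triplicate, went onto calcium dye-loaded GnRHR-HEK293 cells. Intracellular calcium was then followed as 480/540 nm fluorescence at 1 s intervals over 3 min.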
(In general: Calcium flux is commonly read through the fluorescence of an indicator in the cells.)

The target of experiment [4] is KiSS-1 receptor (Homo sapiens) (UniProt Q969F8). As to the kind of experiment: Human kisspeptin (KISS1R) small molecule agonists, calcium flux assay in KISS1R-HEK293 cells (AID 1920064; active = well fitted curve in the direction sought with a large enough effect in the repeat runs; an effect the other way counts as inactive or inconclusive). Put shortly:
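Agonist mode: intracellular calcium rise tracked at 1 s intervals over 3 min (480/540 nm) immediately after compound addition to dye-loaded KISS1R-HEK293 stable cells. Each compound tested at 15 concentrations in triplicate.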

Experiment [5] can be described thus: G protein-coupled receptor (GPCR) small molecule agonists, calcium flux assay: HEK293 wild type cell line counter screen (AID 1920065). In short, it runs like this:
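Calcium flux counter screen: compound added in agonist mode at 15 concentrations in triplicate to dye-loaded parental HEK293 cells. Fluorescence (480/540) read kinetically for 3 min; ATP served as positive control.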

A short description of experiment [6]: p53 small molecule agonists, cell-based qHTS assay with human liver microsomes: qHTS cell viability counter screen (AID 1963579). Note: nearly all actives have a fitted effect of over 45% in size. Put shortly: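 Seed p53RE-bla cells at 4,000 per well; incubate 5 h at 37 C; add compound, human liver microsomes and NADPH; incubate 16 h at 37 C; add CellTiter-Glo; after 30 min at room temperature, read luminescence.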
Experiment [7] is described as follows: p53 small molecule agonists, cell-based qHTS assay with rat liver microsomes: qHTS cell viability counter screen (AID 1963580). Note: nearly all actives have a fitted effect of over 45% in size. Put shortly:
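Cytotoxicity counter screen: intracellular ATP measured by CellTiter-Glo luminescence in the same wells as the beta-lactamase reporter read, on HCT-116 p53RE-bla cells exposed 16 h at 37 C to compounds with rat liver microsomes and NADPH, each 0.5 mg/mL final.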

A short description of experiment [8]: p53 small molecule agonists, cell-based qHTS assay: qHTS cell viability counter screen (AID 1963581). Note: nearly all actives have a fitted effect of over 45% in size. Put shortly:
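Counter screen read by CellTiter-Glo luminescence (ATP content, 30 min at room temperature), run in the same wells as the beta-lactamase reporter read. HCT-116 p53RE-bla cells saw compounds for 16 h at 37 C.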

Experiment [9] is described as follows: p53 small molecule agonists, cell-based qHTS assay (AID 1963582; active = well fitted activation curve with a large enough effect in the signal ratio in the repeat runs, not every such curve was filed as active; the % refers to the signal ratio). Put shortly:
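Read-out is beta-lactamase FRET fluorescence after 2 h at room temperature with LiveBLAzer B/G substrate. p53 response element-bla cells were treated 16 h at 37 C with compounds in DMSO, added 5 h after seeding.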

The target of experiment [10] is 5-hydroxytryptamine receptor 2A (Homo sapiens) (UniProt P28223). As to the kind of experiment: 5-hydroxytryptamine receptor 2A (HTR2A) small molecule antagonists, cell-based qHTS assay (AID 1963586). Note: nearly all actives have a fitted effect of over 45% in size. In short, it runs like this: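 CHO cells stably expressing human HTR2A were plated for 18 h at 37 C, then loaded with calcium dye for 1 h. Compounds were preincubated 5 min at room temperature before DOI (4 nM solution) was added. Kinetic fluorescence was read for 3 min.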
Chain of 5-hydroxytryptamine receptor 2A (Homo sapiens) (P28223 whole entry, looked up): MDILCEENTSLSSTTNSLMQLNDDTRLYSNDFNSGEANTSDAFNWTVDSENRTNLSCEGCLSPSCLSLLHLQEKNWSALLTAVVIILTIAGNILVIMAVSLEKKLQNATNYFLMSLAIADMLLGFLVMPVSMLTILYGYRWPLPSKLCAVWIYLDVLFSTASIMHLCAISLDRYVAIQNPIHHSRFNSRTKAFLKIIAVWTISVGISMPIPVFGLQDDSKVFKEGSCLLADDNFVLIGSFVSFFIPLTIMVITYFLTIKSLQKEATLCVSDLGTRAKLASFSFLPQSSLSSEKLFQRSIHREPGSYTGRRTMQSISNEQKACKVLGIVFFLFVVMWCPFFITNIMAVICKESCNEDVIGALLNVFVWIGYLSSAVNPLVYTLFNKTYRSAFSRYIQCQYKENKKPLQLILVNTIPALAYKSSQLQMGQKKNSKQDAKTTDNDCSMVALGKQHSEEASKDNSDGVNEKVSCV

Experiment [11] shares this target. The experiment can be described thus: 5-hydroxytryptamine receptor 2A (HTR2A) small molecule agonists, cell-based qHTS assay (AID 1963587). Note: nearly all actives have a fitted effect of over 30% in size. In short, it runs like this: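 CHO cells stably expressing human HTR2A, plated 18 h, loaded with calcium dye 1 h at 37 C. Agonist mode: compounds added and intracellular calcium fluorescence recorded kinetically for 2 min at 1 sec intervals.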

The target in experiment [12] is Muscarinic acetylcholine receptor M1 (Homo sapiens) (UniProt P11229). As to the kind of experiment: Cholinergic receptor muscarinic 1 (CHRM1) small molecule antagonists, cell-based qHTS assay (AID 1963588). Note: nearly all actives have a fitted effect of over 40% in size. Put shortly:
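Compounds were tested at 15 concentrations in three independent runs. Dye-loaded CHRM1-CHO cells were exposed 5 min at room temperature before stimulation by acetylcholine added at 50nM. Intracellular calcium was read kinetically on FDSS for 3 min.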

Experiment [13] has the same target. As to the kind of experiment: Cholinergic receptor muscarinic 1 (CHRM1) small molecule agonists, cell-based qHTS assay (AID 1963589). Note: nearly all actives have a fitted effect of over 35% in size. Put shortly: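 Agonist-mode calcium-flux screen: compounds at 15 concentrations, three independent runs, were pin-transferred onto dye-loaded human CHRM1-CHO cells. Fluorescence was then recorded kinetically every second over minutes.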

Experiment [14] is described as follows: cAMP Responsive Elements (CRE) small molecule agonists, cell-based qHTS assay (AID 1963590). In short, it runs like this: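 Agonist mode: compound added to CRE-bla HEK 293T cells (2,000/well, 18 h after plating) for 3 h at 37 C/5% CO2. Reporter activity detected via FRET beta-lactamase substrate, 2 h room-temperature loading.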
Experiment [15] is described as follows: cAMP Responsive Elements (CRE) small molecule antagonists, cell-based qHTS assay (AID 1963591; active = well fitted inhibition curve with a large enough effect in the signal ratio in the repeat runs, not every such curve was filed as active; the % refers to the signal ratio; note: potency is the fitted concentration of half-maximal effect). In short, it runs like this: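 Antagonist mode: compounds are added alongside the adenylyl cyclase activator NKH477 (0.25 uM final) to CRE-bla HEK293T cells for 3 h. LiveBLAzer FRET substrate, 2 h at room temperature, reports bla expression.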
In experiment [16] the target is Beta-2 adrenergic receptor (Homo sapiens) (UniProt P07550). The experiment can be described thus: Adrenergic beta2 receptor (ADRB2) small molecule antagonists, cell-based qHTS assay (AID 1963592). Note: series mostly up to about 92 µM; nearly all actives have a fitted effect of over 50% in size. In short, it runs like this: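 Assay format: CHO-ADRB2 cells, 18-20hr seeding at 37C/5% CO2, then compound plus 1nM isoproterenol agonist mix for 0.5hr RT. Homogeneous time-resolved fluorescence cAMP detection after 1hr, expressed as 665/615 nm ratio.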
Chain of Beta-2 adrenergic receptor (Homo sapiens) (P07550 whole entry, looked up): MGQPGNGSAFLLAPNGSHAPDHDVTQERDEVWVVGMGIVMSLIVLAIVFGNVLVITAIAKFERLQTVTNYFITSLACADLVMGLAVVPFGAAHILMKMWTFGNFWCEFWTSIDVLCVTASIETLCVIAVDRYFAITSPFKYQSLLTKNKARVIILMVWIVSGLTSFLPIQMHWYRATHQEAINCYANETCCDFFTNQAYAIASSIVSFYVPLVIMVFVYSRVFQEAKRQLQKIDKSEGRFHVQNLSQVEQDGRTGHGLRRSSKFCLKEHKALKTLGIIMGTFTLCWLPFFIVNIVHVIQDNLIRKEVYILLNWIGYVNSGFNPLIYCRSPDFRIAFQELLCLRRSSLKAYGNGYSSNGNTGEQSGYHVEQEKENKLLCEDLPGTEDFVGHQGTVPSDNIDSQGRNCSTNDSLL

Experiment [17] shares this target. As to the kind of experiment: Adrenergic beta2 receptor (ADRB2) small molecule agonists, cell-based qHTS assay (AID 1963593).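 Note: CHO cells stably overexpressing human ADRB2.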 Put shortly:
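CHO cells stably over-expressing ADRB2 were plated overnight at 37C, then dosed with compounds plus a stimulation mix containing 100uM IBMX and 25uM Ro-20-1724 for 0.5hr at room temperature. cAMP was measured by HTRF competition, 1hr.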

The target in experiment [18] is D(2) dopamine receptor (Homo sapiens) (UniProt P14416). The experiment can be described thus: Dopamine D2 receptor (DRD2) small molecule agonists, cell-based qHTS assay (AID 1963594). Note: nearly all actives have a fitted effect of over 35% in size. Put shortly:
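HEK293 cells stably expressing human DRD2, pre-treated with PDE inhibitor Ro20-1724 (0.1 mM final) and compound 10 min at room temperature, then stimulated with NKH477 (200nM […]) for 30 min. cAMP read by HTRF (665/620 nm).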

The target is the same in experiment [19]. As to the kind of experiment: Dopamine D2 receptor (DRD2) small molecule antagonists, cell-based qHTS assay (AID 1963595; active = well fitted inhibition curve with a large enough effect in the signal ratio in the repeat runs, with a control signal flat; the % refers to the signal ratio). In short, it runs like this:
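HTRF cAMP read-out at 665 and 620 nm emission (340 nm excitation). Antagonist mode: compounds were tested against 12 nM quinpirole in DRD2-HEK293 cells, with 200 nM NKH477 raising cAMP and 0.1 mM Ro20-1724 blocking its breakdown.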

Experiment [20] in a line: p53 small molecule agonists, cell-based qHTS assay with rat liver microsomes (AID 1963578). Put shortly: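 Fluorescence from a beta-lactamase reporter under a p53 response element was measured after cells had been incubated 16 h at 37 C with test compound and rat liver microsomes plus NADPH (0.5 mg/mL final each).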

Inconclusive results are not listed. Active and inactive are the calls of the source. Unless noted, calls come from the whole dose curve.

Chain of Gonadotropin-releasing hormone receptor (Homo sapiens) (P30968 whole entry, looked up): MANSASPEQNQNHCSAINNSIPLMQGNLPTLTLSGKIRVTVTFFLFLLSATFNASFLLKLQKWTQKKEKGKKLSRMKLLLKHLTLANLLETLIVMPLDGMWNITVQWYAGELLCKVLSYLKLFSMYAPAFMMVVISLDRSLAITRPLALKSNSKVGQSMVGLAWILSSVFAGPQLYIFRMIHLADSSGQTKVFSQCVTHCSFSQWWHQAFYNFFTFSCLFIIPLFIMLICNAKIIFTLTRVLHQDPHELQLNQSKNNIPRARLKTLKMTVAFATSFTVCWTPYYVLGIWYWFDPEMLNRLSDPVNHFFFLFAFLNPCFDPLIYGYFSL
Chain of KiSS-1 receptor (Homo sapiens) (Q969F8 whole entry, looked up): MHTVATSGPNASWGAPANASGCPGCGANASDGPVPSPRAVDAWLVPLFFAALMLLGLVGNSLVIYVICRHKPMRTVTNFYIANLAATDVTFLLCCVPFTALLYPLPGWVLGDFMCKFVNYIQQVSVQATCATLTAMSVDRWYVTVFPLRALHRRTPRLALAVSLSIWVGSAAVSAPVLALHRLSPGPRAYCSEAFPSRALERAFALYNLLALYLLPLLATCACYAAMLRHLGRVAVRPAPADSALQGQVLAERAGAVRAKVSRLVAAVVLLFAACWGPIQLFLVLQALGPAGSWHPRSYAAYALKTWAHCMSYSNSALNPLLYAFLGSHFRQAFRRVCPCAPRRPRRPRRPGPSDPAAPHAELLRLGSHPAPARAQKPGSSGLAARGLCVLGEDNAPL
Chain of D(2) dopamine receptor (Homo sapiens) (P14416 whole entry, looked up): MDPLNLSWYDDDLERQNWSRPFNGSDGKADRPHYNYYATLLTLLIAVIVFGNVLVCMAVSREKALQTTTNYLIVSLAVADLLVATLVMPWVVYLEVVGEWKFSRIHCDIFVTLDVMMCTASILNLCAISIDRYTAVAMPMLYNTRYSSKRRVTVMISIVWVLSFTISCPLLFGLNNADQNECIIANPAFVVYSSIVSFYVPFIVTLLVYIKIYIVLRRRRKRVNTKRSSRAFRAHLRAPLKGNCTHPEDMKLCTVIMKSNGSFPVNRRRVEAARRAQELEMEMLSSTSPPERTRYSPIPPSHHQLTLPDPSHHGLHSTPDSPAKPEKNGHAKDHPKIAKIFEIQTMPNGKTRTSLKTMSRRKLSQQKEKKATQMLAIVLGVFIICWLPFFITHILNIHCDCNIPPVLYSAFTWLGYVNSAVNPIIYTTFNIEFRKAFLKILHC
Chain of Muscarinic acetylcholine receptor M1 (Homo sapiens) (P11229 whole entry, looked up): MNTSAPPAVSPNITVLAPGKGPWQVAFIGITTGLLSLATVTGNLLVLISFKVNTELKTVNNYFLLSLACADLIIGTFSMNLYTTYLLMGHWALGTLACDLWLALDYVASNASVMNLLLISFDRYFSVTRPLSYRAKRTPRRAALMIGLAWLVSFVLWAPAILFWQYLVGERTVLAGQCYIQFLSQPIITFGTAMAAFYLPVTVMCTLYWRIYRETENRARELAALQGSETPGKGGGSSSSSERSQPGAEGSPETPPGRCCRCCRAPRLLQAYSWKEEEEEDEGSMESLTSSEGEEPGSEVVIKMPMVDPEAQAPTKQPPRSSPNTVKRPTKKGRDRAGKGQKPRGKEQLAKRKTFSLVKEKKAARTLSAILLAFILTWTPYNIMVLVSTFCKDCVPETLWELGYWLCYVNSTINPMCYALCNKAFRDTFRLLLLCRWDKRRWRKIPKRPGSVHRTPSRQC

On to `CCOP(=S)(OCC)Oc1nc(Cl)n(C(C)C)n1`, for which the Potency result in [1], in experiment [2], in experiment [3], in experiment [4], in experiment [5] and in [6] was “inactive” throughout. Also, the Potency result in [7], in experiment [8], in experiment [9], in [10], in experiment [11] and in [12] was “inactive” throughout. For the same compound, the Potency entry in experiment [13], in experiment [14], in experiment [15], in experiment [16], in [17] and in [18] was “inactive” in each case. The Potency result in experiment [19] was “inactive”.
With `CNC(=O)Oc1cc(C)cc(C(C)C)c1`, the Potency entry in experiment [1], in experiment [2], in experiment [3], in experiment [4], in experiment [5] and in experiment [6] was “inactive” throughout. Moreover, the Potency entry in experiment [7], in experiment [8], in experiment [9], in experiment [10], in [11] and in experiment [12] was “inactive” each time. Also, the Potency result in experiment [13], in experiment [14], in [15], in experiment [16], in experiment [18] and in experiment [19] was “inactive” each time.
With `ClC(Br)Br`, the Potency entry in experiment [1], in [2], in experiment [3], in [4], in [5] and in experiment [20] was “inactive” in each case. Besides, the Potency entry in experiment [6], in experiment [7], in experiment [9], in experiment [11], in experiment [12] and in [14] was “inactive” throughout. Also, the Potency entry in experiment [15], in experiment [16], in [17] and in experiment [19] was “inactive” throughout.
As to `Oc1ccc2c3c1O[C@H]1[C@@H](O)C=C[C@H]4[C@@H](C2)NCC[C@@]341`, the Potency result in [1], in [2], in experiment [3], in experiment [4], in [5] and in [20] was “inactive” in each case. For the same compound, the Potency result in [7], in experiment [8], in experiment [9], in experiment [10], in experiment [11] and in experiment [12] was “inactive” throughout. The Potency result in experiment [13], in experiment [14], in experiment [15], in [16], in experiment [17] and in experiment [18] was “inactive” throughout.
Take `CNC(=O)O/N=C(/CSC)C(C)(C)C`: the Potency result in experiment [1], in [2], in experiment [3], in experiment [4], in experiment [5] and in experiment [6] was “inactive” in each case. Also, the Potency entry in experiment [7], in experiment [8], in experiment [9], in experiment [10], in experiment [11] and in [12] was “inactive” in each case. For the same compound, the Potency result in experiment [13], in experiment [14], in experiment [15], in experiment [16], in experiment [17] and in [19] was “inactive” throughout.
As to `COC(=O)N(OC)c1ccccc1COc1ccn(-c2ccc(Cl)cc2)n1`, the Potency entry in [1], in experiment [2], in [3], in experiment [4], in experiment [5] and in experiment [20] was “inactive” throughout. The Potency entry in experiment [6], in experiment [7], in experiment [8], in [10], in experiment [11] and in experiment [13] was “inactive” throughout. Further, the Potency result in [16], in experiment [17], in experiment [18] and in experiment [19] was “inactive” in each case. Also, the Potency in experiment [15] was 61.1 µM (active).
Consider `BrCCCBr`, for which the Potency result in experiment [1], in [2], in experiment [3], in [4], in [5] and in experiment [6] was “inactive” each time. In addition, the Potency entry in experiment [7], in experiment [8], in experiment [10], in experiment [11], in experiment [12] and in experiment [13] was “inactive” in each case. Besides, the Potency result in [14], in [15], in experiment [16], in [17] and in experiment [18] was “inactive” throughout.
